About 79,000 compounds went through this panel and 15% of them were active in at least one assay; those are over-represented in the sample as a whole. Calls of active or inactive are those of the source. Rule as the data show it: active = growth inhibition above about 70%; inactive = the rest.
Key:
[1] = NCI Yeast Anticancer Drug Screen. Data for the rad52 strain (AID 147);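 also: 0% = growth of vehicle-treated control cultures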; conditions: S. cerevisiae rad52 mutant growth inhibition, active compounds read high
In short: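 Here a repair-compromised yeast strain receives each compound; its growth is then quantified and normalised to vehicle-only controls.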

[2] = NCI Yeast Anticancer Drug Screen. Data for the wt1 strain (AID 149);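 also: 0% = growth of vehicle-treated wt1 cultures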; conditions: S. cerevisiae wt1 strain (SPY 50644) growth inhibition, active compounds read high
In short: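 Measured: growth of wt1 yeast under compound versus vehicle treatment, reported as inhibition.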

[3] = NCI Yeast Anticancer Drug Screen. Data for the rad50EPP+ strain (AID 151);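 also: 0% = growth of vehicle-treated control cultures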; conditions: S. cerevisiae rad50 mutant strain, active compounds read high
In short: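 Read-out is yeast growth inhibition relative to vehicle; cells used were the rad50EPP+ strain.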

[4] = NCI Yeast Anticancer Drug Screen. Data for the mgt1 strain (AID 153); conditions: S. cerevisiae mgt1 mutant growth inhibition, active compounds read high
In short: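 Measured: inhibition of mgt1 yeast growth by compound, normalized to vehicle-treated cultures.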

[5] = NCI Yeast Anticancer Drug Screen. Data for the rad50 strain (AID 155);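 also: 0% = growth of vehicle-only cultures of the same strain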; conditions: S. cerevisiae rad50 strain growth inhibition, active compounds read high
In short: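 Growth of the mutant yeast was measured after compound exposure and referenced to vehicle-treated cultures.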

[6] = NCI Yeast Anticancer Drug Screen. Data for the mec2-1 strain (AID 157); conditions: S. cerevisiae mec2-1 strain, active compounds read high
In short: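 Using mec2-1 yeast: add compound, measure growth, express inhibition versus vehicle-treated cultures.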

[7] = NCI Yeast Anticancer Drug Screen. Data for the rad14 strain (AID 159);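 also: 0% = growth of vehicle-treated control cultures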; conditions: S. cerevisiae rad14 strain growth inhibition, active compounds read high
In short: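 Here, inhibition of yeast growth was measured after compound exposure, using a strain with a genetic defect in DNA damage repair and vehicle-treated cultures as the reference.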

[8] = NCI Yeast Anticancer Drug Screen. Data for the sgs1 mgt1 strain (AID 161);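 also: 0% = growth of cultures given vehicle only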; conditions: S. cerevisiae sgs1 mgt1 strain, active compounds read high
In short: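 Percent growth inhibition was derived by comparing compound-exposed mutant yeast with vehicle-exposed cultures. The strain carries alterations in DNA damage repair.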

[9] = NCI Yeast Anticancer Drug Screen. Data for the CLN2oe strain (AID 163);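 also: 0% = growth of vehicle-only control cultures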; conditions: S. cerevisiae CLN2oe strain, active compounds read high
In short: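 Whole-cell yeast growth assay. A strain engineered for altered cell-cycle control received compound, and inhibition relative to vehicle-treated cultures was recorded.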

[10] = NCI Yeast Anticancer Drug Screen. Data for the cln2 rad14 strain (AID 165);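 also: 0% = growth equal to vehicle treated cultures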; conditions: S. cerevisiae cln2 rad14 strain, active compounds read high
In short: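 Yeast strain cln2 rad14, bearing defects in cell cycle control and DNA repair, serves as the test system; values reflect growth inhibition compared with vehicle.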

[11] = NCI Yeast Anticancer Drug Screen. Data for the bub3 strain (AID 167); conditions: S. cerevisiae bub3 mutant strain, active compounds read high
In short: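 Whole-cell yeast assay. The mutant strain was incubated with compounds, and growth inhibition was determined by comparison with vehicle-treated cells.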

[12] = NCI Yeast Anticancer Drug Screen. Data for the wt2 strain (AID 169);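 also: 0% = growth of vehicle-treated yeast cultures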; conditions: S. cerevisiae wt2 strain growth inhibition, active compounds read high
In short: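 Treated yeast vs. vehicle-treated yeast: growth inhibition determined.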

[13] = NCI Yeast Anticancer Drug Screen. Data for the mlh1 strain (AID 171);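 also: 0% = growth of vehicle-treated control cultures of the same strain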; conditions: S. cerevisiae mlh1 strain growth inhibition, active compounds read high
In short: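 A yeast strain with a defined genetic lesion serves as the test organism. Cultures receive compound or vehicle, and growth is measured.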

[14] = NCI Yeast Anticancer Drug Screen. Data for the sgs1 strain (AID 173);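 also: 0% = growth of vehicle-only control cultures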; conditions: S. cerevisiae sgs1 mutant, active compounds read high
In short: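 A genetically defined yeast mutant is incubated with the test compound, and its growth is compared to that of the same strain given vehicle.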

[15] = NCI Yeast Anticancer Drug Screen. Data for the mlh1 rad18 strain (AID 175); conditions: S. cerevisiae mlh1 rad18 strain growth inhibition, active compounds read high
In short: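 Steps: expose repair-defective yeast to compound; measure growth; express inhibition against vehicle-treated controls.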

[16] = NCI Yeast Anticancer Drug Screen. Data for the rad18 strain (AID 177); conditions: S. cerevisiae rad18 mutant growth inhibition, active compounds read high
In short: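 Measured value is growth inhibition of a yeast strain bearing a DNA repair alteration, referenced to vehicle-treated cells.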

[17] = at 5.0 µM (retest, dose inferred, filed as 0.5)
[18] = at 50.0 µM (retest, dose inferred, filed as 5.0)

Measured: growth inhibition

C/C1=C/C2OC(=O)C3(C)C2C(CC2(C)OC1=CC2=O)OC3(O)C(C)C (stereo not drawn)
active: [3]; at 33.0 µM 72% | [3]; at 100.0 µM 91% | [4]; at 100.0 µM 93% | [8]; [18] 87% | [8]; at 50.0 µM 82.4% | [12]; at 33.0 µM 79% | [12]; at 100.0 µM 91% | [13]; at 100.0 µM 90% | [14]; at 33.0 µM 72% | [14]; at 100.0 µM 92%
inactive: [1]; at 1.2 µM -27% | [1]; at 3.7 µM -33% | [1]; at 11.0 µM -32% | [1]; at 33.0 µM -60% | [1]; at 100.0 µM -39% | [2]; at 1.2 µM -23% | [2]; at 3.7 µM -29% | [2]; at 11.0 µM -42% | [2]; at 33.0 µM -16% | [2]; at 100.0 µM -33% | [3]; at 1.2 µM -9% | [3]; at 3.7 µM -1% | [3]; at 11.0 µM 32% | [4]; at 1.2 µM -21% | [4]; at 3.7 µM -18% | [4]; at 11.0 µM 8% | [4]; at 33.0 µM 68% | [5]; at 1.2 µM -25% | [5]; at 3.7 µM -29% | [5]; [17] 16% | [5]; at 11.0 µM -38% | [5]; at 33.0 µM -57% | [5]; [18] 21% | [5]; at 50.0 µM 6.75% | [5]; at 100.0 µM -47% | [6]; at 1.2 µM -16% | [6]; at 3.7 µM -27% | [6]; [17] 18% | [6]; at 11.0 µM -27% | [6]; at 33.0 µM -18% | [6]; [18] 24% | [6]; at 50.0 µM -27.4% | [6]; at 100.0 µM -24% | [7]; at 1.2 µM -27% | [7]; at 3.7 µM -20% | [7]; at 11.0 µM -34% | [7]; at 33.0 µM -39% | [7]; at 100.0 µM -16% | [8]; [17] 21% | [9]; at 1.2 µM 4% | [9]; at 3.7 µM 22% | [9]; at 11.0 µM 13% | [9]; at 33.0 µM 0% | [9]; at 100.0 µM 10% | [10]; [17] 27% | [10]; [18] 29% | [10]; at 50.0 µM 7.4% | [11]; at 1.2 µM -8% | [11]; at 3.7 µM -19% | [11]; [17] 22% | [11]; at 11.0 µM -20% | [11]; at 33.0 µM -35% | [11]; [18] 16% | [11]; at 50.0 µM -16.7% | [11]; at 100.0 µM -28% | [12]; at 1.2 µM 8% | [12]; at 3.7 µM 21% | [12]; at 11.0 µM 27% | [13]; at 1.2 µM 21% | [13]; at 3.7 µM 5% | [13]; at 11.0 µM 31% | [13]; at 33.0 µM 60% | [14]; at 1.2 µM 5% | [14]; at 3.7 µM -1% | [14]; at 11.0 µM 26% | [15]; [17] 24% | [15]; [18] 32% | [15]; at 50.0 µM -6.1% | [16]; at 1.2 µM -6% | [16]; at 3.7 µM -33% | [16]; at 11.0 µM -38% | [16]; at 33.0 µM -44% | [16]; at 100.0 µM -37%
